Compounds without any hit were thinned out: in the full panel of roughly 83,000, 20% have a hit.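 Single-concentration screen, 48 h exposure, 96-well plates. Endpoint: percent growth. Below 10 = active.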 Values without a mark were called inactive. The source made the active and inactive calls.
Test system: HL-60(TB) leukemia
Assay: NCI-60 one-dose screen, 48 h (100 = growth as untreated, 0 = no growth, -100 = all killed)
Details: 10 µM unless noted

Compound	growth
COc1cccc(-c2nc3sccn3c2-c2ccnc(NCCCNS(=O)(=O)c3ccc(F)cc3)n2)c1	12.1%
CCN(CC)CCCC(Nc1c2ccc(Cl)cc2nc2ccc(OC)cc12)c1ccc(F)cc1 (stereo not given)	-37.5% (active)
Clc1ncn[nH]1	103%
Cn1cc(-c2csc(-c3cn(C)c4ccccc34)n2)c2cnccc21	-41.4% (active)
CCOC(=O)CC1C(CNC(=O)NC)OC(n2cnc3c(NC(=O)Nc4ccccc4)ncnc32)C1O[Si](C)(C)C(C)(C)C (stereo not given)	44.5%
C=CCn1c(SCC(=O)Nc2ccc(C(=O)/C=C/c3cc(OC)c(OC)c(OC)c3)cc2)nnc1-c1cc(OC)c(OC)c(OC)c1	16.5%
Cc1cccc(NC(=O)N/C(N)=N/c2nc3ccccc3s2)c1	5.69% (active)
Oc1ccc(C(c2ccc(O)cc2)C(Cl)(Cl)Cl)cc1	68.1%
CCCCCCCCCc1cc[n+](CC(=O)c2ccc([N+](=O)[O-])cc2)cc1	-40.4% (active)
COc1ccc(-c2nc3ccc(Cc4ccc5nc(-c6ccc(OC)cc6)[nH]c5c4)cc3[nH]2)cc1	9.66% (active)
O=S(=O)(Nc1ccc(Br)cc1)c1ccc(-c2cnc(C3CC3)o2)cc1	-36% (active)
O=C(CSc1nnc(-c2cc(-c3ccccc3)nc3ccccc23)n1-c1ccccc1)Nc1ccc(C(=O)/C=C/c2ccc(Cl)cc2)cc1	89%
COc1cc2ncnc(-n3ncc4cc(NC(=O)Nc5ccccc5)ccc43)c2cc1OC	-15.9% (active)
COc1cccc(/C=N/NC(=O)c2ccccc2N2CCCC2)c1O	4.58% (active)
COc1cc(/C=C2\C(=O)N(CCOc3cc(O)c4c(=O)cc(-c5ccccc5)oc4c3)c3ccccc32)cc(OC)c1O	-9.06% (active)
COc1ccc(Cn2cc(COc3ccc4c5ccnc(C)c5n(CCCc5ccccc5)c4c3)nn2)cc1	-55.7% (active)
O=C(Nc1ccc(I)cc1F)c1cc(I)ccc1O	-25.2% (active)
C[n+]1c2ccccc2nc2ccccc21	13.3%
O=C(CCl)N(c1ccccc1)c1ccccc1	101%
Cc1ccc(Cl)cc1N1C(=O)CC(Sc2ccccc2N)C1=O (stereo not given)	110%

Compound	growth
COc1cc(NC(=O)Nc2cnc(Nc3ccc(N4CCOCC4)cc3)nc2Oc2ccc(C(F)(F)F)cc2)cc(OC)c1	96.4%
COC1=C(OC)C(=O)C(SC/C=C(\C)CCCC(C)CCCC(C)CCCC(C)C)=CC1=O (stereo not given)	-36.3% (active)
Brc1ccc(Br)nn1	-32.7% (active)
Cc1ccc(S(=O)(=O)N(CCc2ccc(Cl)cc2)S(=O)(=O)c2ccc(C)cc2)cc1	85.3%
COc1ccc(-c2cc(-c3nnc(SCC(=O)Nc4ccc(/C(C)=N\O)cc4)o3)c3ccccc3n2)cc1	104%
COCCn1cc(-c2nc(-c3c[nH]c4ncccc34)cs2)c2ccccc21	76.9%
Cc1nc(NC(=S)Nc2ccc(F)cc2)sc1C(=O)NNC(=S)Nc1ccc(F)cc1	48.3%
COC(=O)/C=C1\S/C(=N\NC(=O)c2cc3ccc2/C=C\c2ccc(cc2)/C=C\3)N(c2ccccc2)C1=O	16.4%
CCOCC[P+](c1ccccc1)(c1ccccc1)c1ccccc1	11.7%
COc1cc2ncnc(Nc3ccc(F)c(Cl)c3)c2cc1NC(=O)/C=C/CN1CCCCC1	-50.2% (active)
Cc1sc2c(c1C)c(=O)nc1c(-c3nc(-c4ccccc4)cs3)n[nH]n12	94.1%
COc1ccc(-c2nc3c(c(-c4ccc(Cl)cc4)nn3-c3ccccc3)c(-c3ccc(O)cc3)c2C#N)cc1	22.7%
Cc1ccc(S(=O)(=O)n2cc(-c3csc(-c4cn(C)c5ncccc45)n3)c3ccccc32)cc1	61.9%
N#CN1CC[C@H](C(=O)Nc2ncc(-c3ccccc3)s2)C1	-23.2% (active)
CC(OC(=O)Nc1cccc(Cl)c1)C(=O)O (stereo not given)	90.2%
C=CCCCCOc1ccccc1-c1cnc(OCCCCC=C)n1C	66.5%
FC(F)(F)c1ccc(-c2cnc(-n3cc(COCCN4CCCCC4)nn3)nc2NC2CCCCCC2)cc1	-63.1% (active)
CNC(=O)N/N=C/c1ccc([N+](=O)[O-])o1	66.4%
Cc1nn(-c2cccc(Cl)c2)c(C)c1N=Nc1ccc(Br)cc1	77.9%
OC(c1cc(-c2ccc(Cl)cc2)nc2c(Cl)cccc12)C1CCCCN1 (stereo not given)	-67% (active)

Reference: PubChem BioAssay (NCI)
